DRD3 antagonist: blocks the human D3 dopamine receptor; actives 2.5% (n = 360,000); AID 652054; max response, negative = inhibition, %; P35462; D3R cells, DiscoveRx beta-arrestin luminescence, antagonist mode; stronger effect = lower value; in the data active = max response below about -50%; inconclusive = no clear call, values can overlap the other calls
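Cells expressing the human receptor were seeded at 1500 cells/well, incubated overnight at 37 degrees C in 5% CO2, then exposed to library compounds with dopamine controls for 90 minutes at 37 degrees C before luminescent detection.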
GLP-1R agonist: agonists of human GLP-1 receptor; HEK293 GLP-1R CRE-luciferase, luminescence, 4-6 h; cells express a hypersensitive GLP-1R form; Potency, µM (doses to about 45.6 µM), hits mostly activators; actives 0.007% (n = 380,000); AID 624172
Target sequence (P43220 whole entry, looked up): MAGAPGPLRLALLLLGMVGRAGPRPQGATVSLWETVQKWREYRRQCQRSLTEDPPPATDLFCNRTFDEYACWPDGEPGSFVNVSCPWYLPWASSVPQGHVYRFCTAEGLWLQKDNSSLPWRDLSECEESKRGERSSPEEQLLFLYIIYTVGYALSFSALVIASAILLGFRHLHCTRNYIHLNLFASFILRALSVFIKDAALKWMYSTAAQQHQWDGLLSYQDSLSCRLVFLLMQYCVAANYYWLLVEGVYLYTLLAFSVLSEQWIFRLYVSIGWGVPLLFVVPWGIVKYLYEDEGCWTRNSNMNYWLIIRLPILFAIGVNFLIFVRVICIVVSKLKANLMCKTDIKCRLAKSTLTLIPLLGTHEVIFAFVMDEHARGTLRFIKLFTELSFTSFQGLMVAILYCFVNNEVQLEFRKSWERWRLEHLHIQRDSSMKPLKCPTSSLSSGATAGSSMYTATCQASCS
GLP-1R inv ag: acts as inverse agonist at human GLP-1 receptor. P43220. HEK293 GLP-1R CRE-luciferase, luminescence, 24 h; GLP-1R form is constitutively active. Potency, µM (top dose mostly 38.3 µM), hits mostly inhibitors. actives 1.6% (n = 410,000). AID 624417; note: nearly all actives have a fitted effect of over 55% in size
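Readout was luciferase luminescence, measured 12 min after detection reagent at room temperature. Beforehand, GLP-1R reporter HEK293 cells had sat 12 h, then received compounds for 24 hr at 37 deg C.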
D3 ag: D3 dopamine receptor (human) agonism | D3R DiscoveRx beta-arrestin cells, luminescence, 90 min | AID 652048 | actives 0.58% (n = 410,000) | P35462 | max activation, %; in the data active = max activation above about 30%
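Cells at 1500/well, incubated overnight, then treated with pinned compounds (dopamine as control) for 90 min at 37 degrees C. DiscoveRx reagent added for 30 - 60 minutes at room temperature; luminescence read.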
Hits are given with their value; – = inactive; ? = inconclusive; · = no result shown; ! = not active in a repeat; [ ] = remark or other dose. Only some compounds are listed: those with a hit (about 4.3% of all), similar ones and a draw of the others. Unless noted, calls come from the whole dose curve; as a rule, active = well fitted curve in the direction sought with a large enough effect; inconclusive = small, poorly fitted or top-dose-only effect, or another doubt; inactive = no such curve, though single readings can be large; an effect the other way counts as inactive or inconclusive.

SMILES	DRD3 antagonist	GLP-1R agonist	GLP-1R inv ag	D3 ag
Cc1cccc(C(=O)OCC(=O)NCc2cccs2)c1	–	–	–	–
Cc1c(C(=O)N(Cc2cccc(F)c2)C2CCS(=O)(=O)C2)oc2cc(Br)ccc12 (configuration not stated)	·	·	?	–
CC1=C(C(=O)Nc2ccccc2)C(c2ccco2)C(C#N)=C(SCC(=O)Nc2cccc(C)c2C)N1 (configuration not stated)	–	–	–	–
CCOc1ccc2c(c1)-c1c(ssc1=S)C(C)(C)N2	-74	?	?	–
Cc1cc(N2C(=O)CC(N3CCN(C(c4ccccc4)c4ccccc4)CC3)C2=O)no1 (configuration not stated)	-55	–	?	–
O=C(NCC(c1cccnc1)N1CCN(c2ccccc2F)CC1)c1ccco1 (configuration not stated)	–	–	–	–
Cc1ccc([N+](=O)[O-])c(Oc2ncnc3c2oc2ccccc23)c1	·	·	–	–
Cc1cccc(OCCSc2nc3ccccc3n2CC(=O)N2CCOCC2)c1C	·	·	–	–
COc1nccnc1NS(=O)(=O)c1ccc(NC(=S)NC(=O)c2cccc(F)c2)cc1	-62	–	–	–
CCC(C(=O)Nc1cc(F)ccc1F)n1nc(C)c2c(C)n(-c3ccc(C)cc3)nc2c1=O (configuration not stated)	–	–	10µM	59!
COc1ccc(CNC(=O)O[C@]23C[C@H]4C(=O)N(c5ccccc5)C(=O)[C@H]4C[C@@]2(O)CN(S(=O)(=O)c2ccc(C)cc2)C3)cc1OC	–	–	–	–
S=c1[nH]nc(-c2ccc(Cl)cc2)n1/N=C/C=C/c1ccco1	-80	–	–	–
CCOC(=O)c1c(/N=C/c2cc([N+](=O)[O-])ccc2O)sc(C)c1C	–	–	–	–
COc1cccc(NC(=O)c2ccc(-c3nc(COc4ccc(C)cc4)c(C)o3)cc2)c1	·	·	–	–
COc1ccc(CNC(=O)CCc2c(C)c3cc4c(C)c(C)oc4cc3oc2=O)cc1	·	·	–	–
Cc1cccc(CS(=O)(=O)Cc2ccc(C(=O)NCc3ccc(Cl)cc3)o2)c1	·	·	–	–
CCOc1cc(CNCCSc2nnnn2C)cc(Br)c1OCc1ccccc1	–	–	5.6µM	–
CC(=O)Nc1ccc2c(c1)CCc1ccccc1-2	–	–	?	–
CN(C)CCCN1c2ccccc2CCc2ccc(Cl)cc21	-103.5	–	?	–
C[C@@H]1CN([C@H](C)CO)C(=O)c2cc(NC(=O)Nc3ccc4c(c3)OCO4)ccc2O[C@H]1CN(C)Cc1ccncc1	–	–	–	32
O=C(CCCN1C(=O)c2ccccc2C1=O)Nc1cccc(S(=O)(=O)NC2=NCCC2)c1	–	–	–	–
Cc1cccc(N2CCN(C(=O)NC3CCCCC3)CC2)c1C	–	–	–	–
c1ccc(C2(Cn3ccc4ccccc43)OCCO2)cc1	–	–	?	71
CN1CCCC(n2nc(Cc3ccc(Cl)cc3)c3ccccc3c2=O)CC1 (configuration not stated)	-53.7	–	?	–
Cc1ccc(C)c(NC(=O)CSc2nnc(CNC(=O)c3ccccc3)n2-c2ccccc2)c1	·	–	–	–
SMILES	DRD3 antagonist	GLP-1R agonist	GLP-1R inv ag	D3 ag
O=C(N/N=C/c1cc([N+](=O)[O-])ccc1O)C1CC1	-86.2	–	–	–
O=C(Nc1cccc(NC(=O)c2cc([N+](=O)[O-])ccc2Cl)n1)c1cc([N+](=O)[O-])ccc1Cl	–	–	4µM	–
O=C1C(Cl)=C(NCCN2CCCCC2)C(=O)c2ccccc21	-63	–	11µM	–
Cc1ccccc1C(=O)Nc1nnc(S(=O)(=O)N2c3ccccc3CC2C)s1 (configuration not stated)	·	·	11.2µM	–
COc1ccc(CNc2oc(COc3cccc(C)c3)nc2C#N)cc1	·	·	?	–
Cc1ccc(SC(C)C(=O)NCc2ccncc2)cc1 (configuration not stated)	-59.1	–	–[0.307 µM]	–
O=C(CCl)NCCNC(=O)c1cc(OCC(F)(F)F)ccc1OCC(F)(F)F	–	–	?	–
COc1ccc(NC(=S)N(CCCN2CCC(C)CC2)Cc2cccs2)cc1	-58	–	?	–
O=C(NCC1(c2ccccc2)CCCC1)c1ccc(Br)o1	–	–	?	–
O=C(COC(=O)c1cccc(S(=O)(=O)N2CCc3ccccc3C2)c1)NCc1ccco1	–	–	–	–
CCOC(=O)c1c(C)oc2nc(C)nc(N3CCN(c4ccccc4F)CC3)c12	·	·	–	–
CC(=O)Nc1ccc(OCC(O)CN2CCN(c3ccc(Cl)cc3)CC2)cc1 (configuration not stated)	-72	–	?	–
COC(=O)c1ccc2c(=O)n(Cc3ccc(C(=O)NCCCN4CCOCC4)cc3)c(=S)[nH]c2c1	–	–	–	–
CCCn1c(=O)c2sccc2n2c(CCCC(=O)N3CCN(c4ccc(OC)cc4)CC3)nnc12	·	·	–	–
COc1cc(Cn2c(=O)sc3ccccc32)ccc1OCCC(C)C	·	·	10µM	–
COCCCNCCOCCSc1ccc(Cl)cc1	-68	–	?	–
O=[N+]([O-])c1ccc(C2=NN(CCO)C(=Nc3ccc(OC(F)(F)F)cc3)SC2)cc1	-56.1	–	?	–
N#C/C(=C/c1ccc(N2CCCCCC2)o1)c1cccc(F)c1	-60.7	–	–	–
CCc1ccc(-n2nc(CO)c(C(=O)NCCOC)n2)cc1	·	·	–	–
COc1ccc(OCCN2CCC(C(=O)NC(c3ccccc3)c3ccc4ccccc4n3)CC2)cc1 (configuration not stated)	-102	–	?	–
CCOC(=O)Cn1c(=O)n(CC2CCCO2)c2nc(-c3ccccc3OC)nc(C(N)=O)c21 (configuration not stated)	·	·	–	–
COc1ccc(C2=NN(C(=O)CSc3nc(=O)n4cccc(C)c4n3)C(c3ccc(C)cc3)C2)cc1 (configuration not stated)	?	–	–	–
COc1ccc(N(CC(O)CN2CCCCC2)S(=O)(=O)c2ccc(C)cc2)cc1 (configuration not stated)	-80	–	–	–
Cc1cc(C)cc(C(=O)NC(=S)Nc2ccc(Cc3ccncc3)cc2)c1	?	–	?	–
CCN1CCN(C(=S)c2ccc(Br)cc2)CC1	-54.8	–	–	–
SMILES	DRD3 antagonist	GLP-1R agonist	GLP-1R inv ag	D3 ag
CCN(CC(=O)Nc1cc(S(=O)(=O)N2CCCCC2)ccc1C)Cc1ccccc1	–	–	6.31µM	–
O=C(CSCc1ccc(F)cc1)N1CCc2c([nH]c3ccccc23)C1c1ccccc1 (configuration not stated)	·	·	7.9µM	–
COc1ccc(N2CCN(c3ccc(N4C(=O)CC(C)C4=O)cc3[N+](=O)[O-])CC2)cc1 (configuration not stated)	–	–	–	–
O=C(NC(c1ccccc1)c1ccc2ccccc2n1)C1CCN(CCOc2ccc(Cl)cc2)CC1 (configuration not stated)	–	–	11µM	–
COc1ccc2c(c1)sc1ncc(C(=O)NCc3ccccc3F)c(=O)n12	·	·	–	–
COc1ccc(-n2nc(C(=O)N3CCN(c4ccccc4OC)CC3)c3c4ccccc4n(C)c3c2=O)cc1Cl	·	·	–	–
Cc1ccccc1N1C(S)=C(C#N)C(=O)NC1c1cccs1 (configuration not stated)	-72.7	–	–	–
O=C(C1CC1)N1CCN(c2ccnc3cc(Cl)ccc23)CC1	-68	–	–	–
CC1CCCC(NC(=O)c2cccc(S(=O)(=O)N3CCN(c4ccccc4)CC3)c2)C1C (configuration not stated)	–	–	–	–

From PubChem
